The text below walks through data of PubChem BioAssay (NCI).

Molecules are shown by their SMILES. Where “and” joins values, the source holds several entries; their conditions need not be identical. Equal entries are not always repeated. Compounds without any hit were thinned out: in the full panel of roughly 83,000, 20% have a hit.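 Assay: single dose, 48 h. Readout: percent growth (0 = no net growth; negative = cell death). Active: <10.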 Unmarked numbers belong to inactive results. Calls of active or inactive are those of the source.

The test system of the assay is NCI-H226 lung. Briefly: NCI-60 one-dose screen, 48 h (100 = growth as untreated, 0 = no growth, -100 = all killed). The conditions noted are these: 10 µM unless noted. As for the experimental part: Growth inhibition of the NCI-H226 human Non-Small Cell Lung tumor cell line is measured as a screen for anti-cancer activity. Cells are grown in 96 well plates and exposed to the test compound for 48 hours. Compounds are tested at a single concentration, which is 10^-5 M for most compounds. The reported endpoint is percent growth (GI% or GIPRCNT), where numbers from 0 - 100% represent growth inhibition, and numbers from -100% - 0 represent cell death. For example, a value of 40 represents 60% growth inhibition. A value of 0 means no net growth occurred over the course of the experiment. A value of -40 indicates 40% of cells at the beginning of the experiment died by the end of the experiment. A value of -100 means all cells are dead at the end of the experiment.
NCI-60 Human Tumor Cell Lines Screen was performed using the standard one-dose NCI protocol, which is described in more detail at https://dtp.cancer.gov/discovery_development/nci-60/default.htm.
Compounds with GIPRCNT values below 10 were considered active. Activity score was based on GIPRCNT using the following formula: […]
Score is 0 for GIPRCNT values of 100 or above, 50 for GIPRCNT values of 0, and 100 for GIPRCNT values of -100.
With `COc1cc(C(O)C2C(=O)OCC2C2(c3ccc4c(c3)OCO4)SCCCS2)cc(OC)c1OC` (stereo not given), the growth was 100%.
Consider `c1ccc(CNCCNCc2ccccc2)cc1`, for which the growth is 90.4%.
`Nc1ncnc2c1ncn2C1OC(COP(=O)(O)O)C(O)C1O` (stereo not given): the growth is 113%.
The value for `CC(=O)OCC1OC(OC(C)=O)C(OC(C)=O)C(OC(C)=O)C1OC(C)=O` (stereo not given) was 94.9% and 99.6%; that for `CCCCCCCCCCNC(=O)CI` was 76.7%.
Regarding `CC[C@H](CC[C@@H](C)[C@H]1CC[C@H]2[C@@H]3CC=C4C[C@@H](O)CC[C@]4(C)[C@H]3CC[C@]12C)C(C)C`, the growth was 99.6% and 101%.
The value for `O=C(O)/C=C\C(=O)Nc1cccc2ccccc12` was 90.6% and 107%; that for `CC1CCC2(OC1)OC1CC3C4CC=C5CC(O)CCC5(C)C4CCC3(C)C1C2C` (stereo not given) was 92.2%.
`COc1ccc(N/C=C/C2=[N+](C)c3ccccc3C2(C)C)c(OC)c1`: the growth was 83%.
The value for `OCC1OC(O)C(O)C(O)C1O` (stereo not given) was 113%.
For the compound `COc1ccc(Nc2ccc3ccccc3c2)cc1`, the growth was 81%.
Consider `Cc1cc(-c2ccc(N=Nc3ccc4c(S(=O)(=O)O)cc(S(=O)(=O)O)c(N)c4c3O)c(C)c2)ccc1N=Nc1ccc2c(S(=O)(=O)O)cc(S(=O)(=O)O)c(N)c2c1O`, for which the growth is 89.2%.
Consider `O=[N+]([O-])c1cccc(SSc2cccc([N+](=O)[O-])c2)c1`, for which the growth was 106%.
As for `Brc1ccc(SSc2ccc(Br)cc2)cc1`, the growth is 93.7%.
With `O=C(Cc1ccccc1)c1ccc(O)c(Cl)c1`, the growth was 83.7%.
Regarding `NC(=O)NCCCC(N)C(=O)O` (stereo not given), the growth was 98.2%.
Consider `CC(C)(O)C(=O)O`, for which the growth was 102%.
Then `O=C1c2c(O)ccc(O)c2C(=O)c2c(NCCNCCO)ccc(NCCNCCO)c21`, with -55.7% (active) and -60.1% (active); and `NC1CCC(C(=O)O)CC1` (stereo not given), with 104% and 99.6%.
Take `OC1COC(OCc2ccccc2)C(O)C1O` (stereo not given): the growth is 98.1%.
As to `N#CC(C#N)N=Nc1ccc(Cl)cc1`, the growth is 75.1%.
On to `ClCCOCCOc1ccc(C2CCCCC2)cc1`, for which the growth is 92.4%.
As for `COc1ccc2cc1Oc1ccc(cc1)C[C@H]1c3cc(c(OC)cc3CCN1C)Oc1c(OC)c(OC)cc3c1[C@H](C2)N(C)CC3`, the growth is 113%.
Regarding `O=C1OC(c2ccccc2)=N/C1=C\c1ccccc1`, the growth was 90.9%.
`Cl`: the growth is 105%.
Turning to `CCCCNc1ccc(Nc2ccccc2)cc1`, the growth is 73.3%.
With `CN(C)CC1CCCCCC(CN(C)C)C1=O` (stereo not given), the growth was 91.4%.
As for `O=c1[nH]cnc2c1ncn2C1OC(CO)C(O)C1O` (stereo not given), the growth was 108% and 103% and 97.4%.
As for `CC1CCC2(C(=O)O)CCC3(C)C(=CCC4C5(C)CCC(O)C(C)(C)C5CCC43C)C2C1C` (stereo not given), the growth is 67.9% and 98%.
`CCN(CCNS(C)(=O)=O)c1ccc(N)c(C)c1`: the growth is 92.9% and 82.7%.
As to `Nc1ccc2c(O)cc(S(=O)(=O)O)cc2c1`, the growth was 96% and 91.9%.
As for `NC(Cc1c[nH]c2ccccc12)C(=O)O` (stereo not given), the growth was 90.6% and 103%.
As to `O=C1OC(C(O)C(O)CO)C(O)=C1O` (stereo not given), the growth is 100%.
Turning to `CC(=O)Nc1ccc(S(N)(=O)=O)cc1`, the growth was 107% and 102%.
`CC(=O)NCC(=O)c1ccc([N+](=O)[O-])cc1`: the growth is 98%.
Then `O=CN1CCCCC1`, with 105%; and `CC(C)NCC(O)c1ccc(O)c(O)c1` (stereo not given), with 88.4% and 114% and 98.8%.
Turning to `O=C1CSC2=NCCN12`, the growth was 102% and 85.5%.
Then `O=C(CO)C(O)C(O)C(O)C(O)CO` (stereo not given), with 96.2% and 101%.
The value for `CC1=C/C(O)CC(=O)Cc2nc(co2)C(=O)N2CCC=C2C(=O)OC(C(C)C)C(C)/C=C\C(=O)NC/C=C\1` (stereo not given) was 82.9%.
